# PMC10480535
# Target: MOB kinase activator 2 (UniProt Q70IA6)
# Assay: cross-link between two proteins; cross-linking mass spectrometry; proximity labelling
# Chain of UniProt Q70IA6 (Q70IA6 whole entry): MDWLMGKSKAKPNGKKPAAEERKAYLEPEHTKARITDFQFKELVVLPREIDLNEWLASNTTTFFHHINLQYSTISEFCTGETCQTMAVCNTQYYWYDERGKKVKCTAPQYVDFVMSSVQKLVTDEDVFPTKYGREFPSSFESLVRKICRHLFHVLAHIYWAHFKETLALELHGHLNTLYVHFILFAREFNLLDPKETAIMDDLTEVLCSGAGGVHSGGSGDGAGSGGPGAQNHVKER
substance,measurement,value
"Flotillin-1, O75955",listed as a hit,yes
